# An excerpt weighted towards active compounds, which were near 2.5% of everything screened.
# PRMT1 FP inh = blocks human protein arginine methyltransferase 1; AID 652257; Q99873; recombinant PRMT1, activity-based probe fluorescence polarization; 370,000 compounds, 1.3% hits; inhibition, % at 2.79 µM;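 active means inhibition above about 21% made by adding two undisclosed values, limit read from the data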
# MBD2 inh = inhibitors of human MBD2 binding to methylated oligonucleotide; TR-FRET; 370,000 compounds, 0.31% hits; inhibition, % at 4.4 µM; in the data active means inhibition above about 13%
# LEDGF integ inh = blocks HIV-1 LEDGF/p75-dependent DNA integration; TR-FRET IN-LEDGF/p75 DNA integration, Eu/Cy5; inhibition, % at 3.7 µM; 370,000 compounds, 0.64% hits;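 active means inhibition above the screen-wide mean plus 3 SD, cut at about 13% in these data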;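 further: signal is the Cy5 over europium emission ratio at 671 and 618 nm; 0% = plate median of compound wells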
# UHRF1 MBD2 ctr = blocks human UHRF1 binding to methylated DNA. Q96T88. UHRF1 binding to methylated oligo, TR-FRET. inhibition, % at 4.4 µM. 370,000 compounds, 0.75% hits. AID 687016; in the data active means inhibition above about 21%;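 further: UHRF1 SRA domain binding a hemimethylated CpG hairpin DNA probe; 0% = median of test compound wells and 100% = reference inhibitor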
# Target sequence (Q96T88 whole entry, looked up, the tested form may be a part): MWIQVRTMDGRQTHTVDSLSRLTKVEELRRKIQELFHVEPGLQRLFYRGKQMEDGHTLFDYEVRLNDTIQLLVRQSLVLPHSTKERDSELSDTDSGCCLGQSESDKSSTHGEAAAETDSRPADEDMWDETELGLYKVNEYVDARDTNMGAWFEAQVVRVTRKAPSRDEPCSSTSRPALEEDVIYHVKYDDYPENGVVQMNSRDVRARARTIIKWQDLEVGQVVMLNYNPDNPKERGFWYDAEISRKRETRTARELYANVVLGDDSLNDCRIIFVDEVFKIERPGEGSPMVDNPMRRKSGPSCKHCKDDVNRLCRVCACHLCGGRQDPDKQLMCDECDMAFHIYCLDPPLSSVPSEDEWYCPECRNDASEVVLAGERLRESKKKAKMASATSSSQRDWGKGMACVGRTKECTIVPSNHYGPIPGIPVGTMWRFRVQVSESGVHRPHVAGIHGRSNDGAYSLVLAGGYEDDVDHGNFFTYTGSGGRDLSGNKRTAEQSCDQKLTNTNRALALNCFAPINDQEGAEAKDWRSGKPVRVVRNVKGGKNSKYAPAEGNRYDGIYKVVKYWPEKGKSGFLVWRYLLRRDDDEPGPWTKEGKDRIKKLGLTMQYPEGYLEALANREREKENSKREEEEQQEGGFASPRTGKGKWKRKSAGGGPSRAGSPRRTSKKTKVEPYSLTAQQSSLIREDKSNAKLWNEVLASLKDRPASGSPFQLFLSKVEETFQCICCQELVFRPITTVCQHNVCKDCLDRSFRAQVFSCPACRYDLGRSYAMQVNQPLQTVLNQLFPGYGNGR
# IN multimer act = counter-screen for LEDGF/p75 integration inhibitors: HIV-1 integrase multimerization activators; shares compounds with LEDGF integ inh; TR-FRET HIV-1 integrase multimerization, biochemical; activation, % at 7.7 µM; 2,000 compounds, 17% hits; in the data active means activation above about 8.9%
# TRFRET interf = optically interferes with TR-FRET readout in LEDGF counter-screen; shares compounds with LEDGF integ inh; inhibition, % at 7.7 µM; AID 1053135; 2,000 tested, under 10 active; TR-FRET optical interference counterscreen, HIV-1 IN multimerization;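 active means inhibition above the mean over all tested compounds plus 3 SD, which no compound reached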;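 further: 0% = integrase with antibodies and DMSO and 100% = antibodies without integrase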
# LEDGF integ conf = confirmation of HIV-1 LEDGF/p75-dependent integration inhibitors | shares compounds with LEDGF integ inh | TR-FRET LEDGF/p75-dependent HIV-1 integration, biochemical | inhibition, % at 3.7 µM | 2,000 compounds, 36% hits | AID 1053136; in the data active means inhibition above about 14%
# * marks the source's active call; other numbers are inactive results; x = no result given.
SMILES,PRMT1 FP inh,MBD2 inh,LEDGF integ inh,UHRF1 MBD2 ctr,IN multimer act,TRFRET interf,LEDGF integ conf
CCOC(=O)c1sc2nc(CC(=O)OC)nc(NCC(=O)OC)c2c1C,3,2,-5,4,x,x,x
O=C(Nc1ccc2c(c1)S(=O)(=O)N=C1CCCCCN12)c1ccccc1Cl,-3,4,11,4,x,x,x
COc1ccc(-c2sc(C(=O)c3ccc(Cl)cc3Cl)cc2CC(=O)O)cc1,-1,-2,1,2,x,x,x
CCc1nc2ccc(C(=O)NCc3cccs3)cn2c1N(CCC(C)C)CCN(C)C,0,-2,14*,-3,0,0,6
COc1ccc(CN(C)C(=O)CCNS(=O)(=O)c2ccccc2)c(OC)c1,-2,-4,23*,-2,0,1,-11
COC/C=C/C1=CC2=CC(=O)C(C)(OC(=O)c3cnc4ccccc4n3)C(=O)C2=CN1C1CC1 (configuration not stated),11,1,6,-2,x,x,x
CCNC(=O)c1ccccc1SCc1ccccc1,-4,4,14*,9,-2,6,-5
O=[N+]([O-])c1ccccc1NC(=S)N/N=C/c1ccc(O)c(O)c1,8,-3,46*,10,11*,-57,71*
CCOC(=O)N1CCN(C(=O)CCc2ccccc2)CC1,1,-6,56*,3,6,-29,0
CN1c2ccccc2C(=O)/C(=C\Nc2ccc(F)cc2F)S1(=O)=O,2,-5,1,3,x,x,x
CCOC(=O)c1c(C)c(C(=O)NC2CCCCCC2)c(C)n1C,1,1,66*,-2,-1,3,5
O=Cc1ccc(O)cc1O,1,-2,0,1,x,x,x
COc1ccccc1C(=O)C1CCCN(C(=O)c2cccnc2SC)C1 (configuration not stated),-1,2,4,1,x,x,x
Cn1ccc2c(N(Cc3ccccc3)Cc3ccccc3)cc3c(c21)C1CCC3O1 (configuration not stated),0,-10,20*,-5,-1,4,-3
CCc1ccc(S(=O)(=O)Nc2ccc(O)c3ccccc23)cc1,6,-5,13,-2,x,x,x
CCCN=C1N(C)C[C@@H]2[C@@H]3C(=O)N(Cc4ccccc4)C(=O)[C@@H]3[C@](CC)(C(=O)OC)N12,-1,-2,1,0,x,x,x
COc1cccc(CN2C(=O)CCC2(C)C(=O)NC2CCCC2)c1 (configuration not stated),0,-2,22*,-2,0,-2,3
O=CN/C=C/c1cc(O)ccc1O,48*,1,24*,16,18*,-91,7
O=c1c(O)c(-c2ccc(O)c(O)c2)oc2cc(O)cc(O)c12,15,8,89*,9,41*,-145,88*
COc1ccc(-c2nn(-c3ccccc3)cc2CN(C)CCn2ccnc2C)c(F)c1,2,4,-2,0,x,x,x
COc1ccc(C(=O)OCC(=O)NC2CCCCCCC2)cc1OC,-3,1,27*,2,1,-5,2
CC1C/C=C/C=C/C=C/C=C/C(O[C@@H]2O[C@H](C)[C@@H](O)[C@H](N)[C@@H]2O)CC2OC(O)(CC(O)CC3OC3/C=C/C(=O)O1)CC(O)C2C(=O)O (some centres not stated),-4,4,21*,10,1,-4,35*
O=C1CCCCC1CCc1ccncc1 (configuration not stated),1,1,1,-2,x,x,x
Cc1ccc(NC(=O)CCCC2CCCCC2)c(O)c1,2,2,-1,-1,x,x,x
Oc1cc(O)cc(C=Cc2ccc(O)c(O)c2)c1,18,2,51*,7,43*,-217,42*
SMILES,PRMT1 FP inh,MBD2 inh,LEDGF integ inh,UHRF1 MBD2 ctr,IN multimer act,TRFRET interf,LEDGF integ conf
CCCOc1ccc(CC(=O)NCCc2ccccc2)cc1OC,-2,-5,14*,0,1,-5,-4
Cc1c(N2C(=O)CSC2c2ccccc2)c(=O)n(-c2ccccc2)n1C (configuration not stated),-4,-1,-1,2,x,x,x
Nc1ccc(N2CCCCC2)c2nonc12,13,13,56*,12,1,-5,67*
Cc1cc(C(C)(C)C)cc(C)c1S(=O)(=O)N1CCN(C(=O)c2cc([N+](=O)[O-])c[nH]c2=O)CC1,-1,-5,28*,3,1,-2,-6
O=C(NNC(=S)NC(=O)c1ccc(Br)cc1)c1cccc([N+](=O)[O-])c1,-5,-9,7,-7,x,x,x
CN(C)c1ccc(/C=C/CNC[C@H]2O[C@@H](n3ccc(N)nc3=O)[C@H](O)[C@@H]2O)cc1,2,-9,1,-4,x,x,x
O=C(c1ccccc1)N1CCN(C(=O)c2ccccc2)c2ccccc21,10,8,-7,2,x,x,x
Cc1cccc(NC(=O)CNC(=O)[C@H]2O[C@@H](n3ccc(N)nc3=O)[C@H](O)[C@@H]2O)c1C,-2,2,-2,-2,x,x,x
CC1CCCC(C)N1/N=C/c1ccc(O)c(O)c1 (configuration not stated),7,0,20*,12,22*,-77,53*
O=S1(=O)CC(N2CCSCC2)CN1Cc1cn(Cc2ccc(C(F)(F)F)cc2)nn1 (configuration not stated),-1,-3,4,6,x,x,x
C(=N\Nc1nncn1/N=C/c1ccco1)/c1ccco1,2,-8,37*,-4,1,-5,2
O=C(O)/C(=C/c1ccco1)NC(=O)c1ccccc1,8,-3,27*,7,-2,8,7
CC(=O)c1cccc(N(CC(=O)NCC2CCCO2)C(=O)CCC(=O)Nc2cc(C)on2)c1 (configuration not stated),0,1,-3,1,x,x,x
C=CCNC(=S)N1CCN(Cc2ccccc2)CC1,-2,-1,3,2,x,x,x
Cc1nnc(SCC2=C(C(=O)O)N3C(=O)[C@@H](NC(=O)Cn4cnnn4)[C@H]3SC2)s1,16,-6,4,-1,x,x,x
CCCCN(C(=O)COC(=O)c1sccc1C)c1c(N)n(CCC)c(=O)[nH]c1=O,1,2,-5,-1,x,x,x
COC(=O)c1ccc(N2NC(=O)/C(=C/c3cc(OC)c(OC)c(OC)c3)C2=O)cc1,6,-2,14*,1,3,-12,-2
Cc1cn([C@H]2C[C@H](O)[C@@H](CCC(=O)NCc3cccc4ccccc34)O2)c(=O)[nH]c1=O,-3,-7,15*,-2,0,0,0
